Experimental data from PubChem BioAssay (Tox21).
Values joined by “and” are separate entries in the source; they are usually repeats but may differ in a detail not shown here. Identical values can stand only once. Records with an inconclusive call do not appear. Active and inactive are the calls of the source. The call rests on the fitted dose curve; in most records, active means well fitted inhibition curve with a large enough effect in the signal ratio in the repeat runs (not every such curve was filed as active); inconclusive means weak or mixed curves; inactive means flat fitted curve, though single readings scatter; the % refers to the signal ratio.

What follows are compounds tested against Progesterone receptor (Homo sapiens) (UniProt P06401) (assay: qHTS assay to identify small molecule antagonists of the progesterone receptor (PR) signaling pathway (AID 1346795)). Details: PR-UAS-bla HEK293T, beta-lactamase FRET ratio, 16 h; series mostly up to 92.4 µM; activity change, negative = inhibition: at the top concentration.
Excerpt: National Center for Advancing Translational Sciences [NCATS]
NIH Chemical Genomics Center [NCGC]
U.S. Environmental Protection Agency [EPA]
National Institutes of Environmental Health Sciences [NIEHS]
National Toxicology Program [NTP]
U.S. Food and Drug Administration [FDA]
Progesterone receptor (PR), a nuclear hormone receptor, plays an important role in development, metabolic homeostasis and reproduction. […] Endocrine disrupting chemicals (EDCs) and their interactions with steroid hormone receptors like PR causes disruption of normal endocrine function. To identify the compounds that inhibit PR signaling, a PR-UAS-bla GripTite cell line i.e. PR-UAS-bla HEK293T (Invitrogen, Carlsbad, CA, USA) containing a beta-lactamase reporter gene under the control of an Upstream Activator Sequence (UAS) was used to screen Tox21 10K compound library.
Tox21 Assay Protocol Summary:
PR-UAS-bla HEK293T cells were dispensed at 3,000 cells/4 uL of assay medium containing 2% charcoal stripped FBS per well into black wall/clear-bottom 1536-well plates using a Multidrop Combi (ThermoFisher Scientific, Waltham, MA) dispenser. After the assay plates were incubated at a 37C and 5% CO2 for 6 hr, 23 nL of compounds dissolved in DMSO, positive controls or DMSO only was transferred to the assay plate by a Pintool station (Kalypsys, San Diego, CA), followed by addition of 1 uL (1nM as final concentration) of Promegestone (R5020) in assay medium using a BioRAPTR FRD (Flying Reagent Dispenser, Aurora Discovery, San Diego, CA). The plates were incubated at 37C and 5% CO2 for 16 hr. Then 1 uL of LiveBLAzer B/G FRET substrate was added using a FRD. After the plates were incubated at room temperature for 2 hours, fluorescence intensity was measured by an Envision plate reader (PerkinElmer, Shelton, CT).
On the % scale 0 is the no-effect control and ±100 the full control effect; potency means the concentration at half of the fitted maximal effect.

Sequence of Progesterone receptor (Homo sapiens) (P06401 whole entry, looked up): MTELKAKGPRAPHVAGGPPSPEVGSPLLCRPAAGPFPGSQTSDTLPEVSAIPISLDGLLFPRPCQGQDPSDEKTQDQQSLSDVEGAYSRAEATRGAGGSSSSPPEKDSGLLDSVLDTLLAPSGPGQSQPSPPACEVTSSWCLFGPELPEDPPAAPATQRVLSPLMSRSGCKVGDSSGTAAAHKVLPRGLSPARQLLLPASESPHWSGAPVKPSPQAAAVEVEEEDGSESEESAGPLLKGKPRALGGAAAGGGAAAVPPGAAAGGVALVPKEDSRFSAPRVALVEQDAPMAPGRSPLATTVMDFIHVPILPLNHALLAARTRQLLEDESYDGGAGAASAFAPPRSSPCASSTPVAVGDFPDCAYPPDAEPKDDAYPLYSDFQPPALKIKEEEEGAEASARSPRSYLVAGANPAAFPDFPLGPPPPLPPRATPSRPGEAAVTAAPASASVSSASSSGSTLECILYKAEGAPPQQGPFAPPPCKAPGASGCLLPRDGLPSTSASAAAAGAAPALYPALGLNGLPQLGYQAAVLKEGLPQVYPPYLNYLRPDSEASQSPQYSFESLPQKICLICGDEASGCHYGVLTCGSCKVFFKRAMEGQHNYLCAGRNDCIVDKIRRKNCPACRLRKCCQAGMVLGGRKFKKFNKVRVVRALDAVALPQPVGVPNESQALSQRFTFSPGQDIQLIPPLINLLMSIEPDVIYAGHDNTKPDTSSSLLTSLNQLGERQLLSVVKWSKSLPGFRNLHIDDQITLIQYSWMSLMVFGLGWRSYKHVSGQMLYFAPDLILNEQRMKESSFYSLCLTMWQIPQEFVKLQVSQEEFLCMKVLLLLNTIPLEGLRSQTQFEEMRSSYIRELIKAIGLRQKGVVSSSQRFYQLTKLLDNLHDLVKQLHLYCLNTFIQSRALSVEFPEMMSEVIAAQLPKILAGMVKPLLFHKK

Structure (SMILES)	activity change, negative = inhibition	Potency
CCC(C)(C)C1CCCCC1OC(C)=O (stereo not given)	-1.68% (inactive)	–
NNc1nc(-c2ccccc2)cs1	–	19.9 µM (active)
Oc1cc2ccccc2c2ccccc12	–	6.11 µM (active)
N=C1C=CC(=C(c2ccc(N)cc2)c2ccc(N)cc2)C=C1	15% (inactive)	–
Oc1ccc2cc(SSc3ccc4cc(O)ccc4c3)ccc2c1	–	30.7 µM (active) and 48.6 µM (active)
O=C(Nc1ccc(Oc2ccc(Cl)cc2)c(Cl)c1)c1cc(I)cc(I)c1O	–	23.7 µM (active)
CCC1=C[C@@H]2CN(C1)Cc1c([nH]c3ccccc13)[C@@](C(=O)OC)(c1cc3c(cc1OC)N(C)[C@H]1[C@@](O)(C(=O)OC)[C@H](OC(C)=O)[C@]4(CC)C=CCN5CC[C@]31[C@@H]54)C2	–	0.944 µM (active)
COc1cc(-c2ccc(N=C=O)c(OC)c2)ccc1N=C=O	0.133% [at 42.5 µM] (inactive)	–
O=C(c1ccc(O)cc1O)c1ccc(O)cc1O	–	10.9 µM (active)
CC(C)(C)C(=O)OCOC(=O)[C@@H]1N2C(=O)[C@@H](NC(=O)[C@H](N)c3ccccc3)[C@H]2SC1(C)C	-0.112% [at 42.5 µM] (inactive)	–
CC1=NC(C)OC1C (stereo not given)	0.567% (inactive)	–
C=CC(=O)OCC(CO)(COCC(COC(=O)C=C)(COC(=O)C=C)COC(=O)C=C)COC(=O)C=C	–	6.04 µM (active)
Cc1ccc(O)c(C(C)(C)C)c1	–	inactive
CSc1ccc(C(=O)c2[nH]c(=O)[nH]c2C)cc1	6.67% [at 42.5 µM] (inactive)	–
Nc1ccc(N)c2ccccc12	–	54.4 µM (active)
CCCCCCCCCCC=O	-5.93% (inactive)	–
CCN(Cc1cccnc1)C(=O)c1cccc(Cl)c1[C@]1(C)C(=O)N(Cc2ccc(OC)cc2OC)c2ccc(Cl)cc21	–	16.1 µM (active)
Nc1c(Cl)cc(Cl)cc1Cl	3.73% (inactive)	–
O=c1cccccc1O	-17.9% (inactive)	–
Oc1ccc2c(c1)-c1ccccc1C2	–	17.2 µM (active)

Structure (SMILES)	activity change, negative = inhibition	Potency
c1ccc(CSCc2ccccc2)cc1	-20.5% (inactive)	–
NNc1nc(-c2ccc(N)cc2)cs1	-16.6% (inactive)	–
Oc1c(Cl)cc(Cl)c2cccnc12	–	0.841 µM (active)
O=C(Oc1ccccc1)c1ccccc1C(=O)Oc1ccccc1	–	24.3 µM (active)
CC(C)CCCCCCCCCCCCCCC(=O)O	-4.25% (inactive)	–
CCCCN(CCCC)C(=O)N(CCCC)CCCC	-4.11% (inactive)	–
N#CSc1ccc(N)c([N+](=O)[O-])c1	–	30.8 µM (active)
CCN1/C(=C/C=C/c2sc3ccccc3[n+]2CC)Sc2ccccc21	–	11.6 µM (active)
CCCCCCCCCOC(=O)c1ccc(O)cc1	–	24 µM (active)
CCCCCCCCCCCCCCCS(=O)(=O)Oc1ccccc1	-13% [at 42.5 µM] (inactive)	–
O=C1c2c(O)ccc(Nc3ccc(CCO)cc3)c2C(=O)c2c([N+](=O)[O-])ccc(O)c21	-19% (inactive)	–
Cc1onc(-c2c(Cl)cccc2Cl)c1C(=O)N[C@@H]1C(=O)N2[C@@H]1SC(C)(C)[C@@H]2C(=O)O	-8.62% [at 42.5 µM] (inactive)	–
COc1ccc(-c2ccc3cc(C(=O)O)ccc3c2)cc1C12CC3CC(CC(C3)C1)C2	-16.3% [at 42.5 µM] (inactive)	–
NNC(=O)c1cccc(C(=O)NN)c1	9.89% (inactive)	–
Cc1c(C)c2c(c(C)c1O)CCC(C)(COc1ccc(CC3SC(=O)NC3=O)cc1)O2 (stereo not given)	–	18.8 µM (active)
Cc1cccc(S(=O)(=O)O)c1C	10.2% (inactive)	–
COC(=O)C1=C(C)NC(C)=C(C(=O)OCCc2ccc(N3CCN(C(c4ccccc4)c4ccccc4)CC3)cc2)C1c1cccc([N+](=O)[O-])c1 (stereo not given)	-15.8% [at 42.5 µM] (inactive)	–
C/C(=C(/OCCOc1ccc(Cl)cc1)c1ccc(Cl)cc1Cl)n1ccnc1	–	8.41 µM (active)
O=C1CCCCCN1SSN1CCCCCC1=O	13.2% (inactive)	–
CCc1oc2ccccc2c1C(=O)c1cc(Br)c(O)c(Br)c1	–	23.7 µM (active)
